From PubChem BioAssay (Tox21) come the findings set out here.

Values without a mark were called inactive. Calls of active or inactive are those of the source. The call rests on the fitted dose curve; in most records, active means well fitted cell-killing curve with a large enough effect in the repeat runs; inconclusive means weak or mixed curves, or effect the other way; inactive means flat fitted curve, though single readings scatter.
On the % scale 0 is the no-effect control and ±100 the full control effect.

A short description of this experiment: qHTS assay to identify small molecule HDAC inhibitors - cell viability counter screen (AID 1259365). Further: nearly all actives have a fitted effect of over 50% in size. Particulars: HCT-116 viability, CellTiter-Glo ATP luminescence, 2 h; series mostly up to 92.4 µM. From the text:
U.S. Tox21 Program National Center for Advancing Translational Sciences [NCATS] NIH Chemical Genomics Center [NCGC] U.S. Environmental Protection Agency [EPA] National Institutes of Environmental Health Sciences [NIEHS] National Toxicology Program [NTP] U.S. Food and Drug Administration [FDA] Tox21 Assay Overview: Histone deacetylases (HDACs) are a group of epigenetic enzymes that regulate gene expression by histone deacetylation. HDACs are capable of introducing epigenetic modifications and such aberrations contribute to the onset and progression of several human diseases, thus making HDACs a popular therapeutic target. For identifying endogenous class I/II HDAC inhibitors a homogenous, luminogenic HDAC I/II cell based assay was used to measure the relative activity of class I and II HDACs from cells. Wild type HCT-116 cells were used to screen Tox21 compound libraries for identifying class I/II HDAC inhibitors.
Tox21 Assay Protocol Summary: HCT-116 cells were dispensed at 1,500 per well in 5uL of culture medium into white solid bottom 1536-well plates (Greiner Bio-One, Monroe, NC) using a Multidrop Combi (Thermo Scientific, Waltham, MA) dispenser. The assay plates were incubated at 37 C and 5% CO2 for an overnight, and then 23nL of compounds dissolved in DMSO and positive control were transferred using a Pintool station (Wako, San Diego, CA). The assay plates were incubated at 37C and 5% CO2 for 2hr. After compound treatment, 4uL of CellTiter-Glo reagent (Promega Corporation, Madison, WI) was added to each well of the assay plates using Flying Reagent Dispenser (FRD, Aurora Discovery, San Diego, CA) and incubated the assay plates at room temperature for 30min. The luminescence signal was quantified using a ViewLux plate reader (Perkin Elmer, Shelton, CT).
As to `CCCCOCC(C)OCC(C)O` (stereo not given), the call was inactive.

For the compound `OC/C=C/c1ccccc1`, the call was inactive. `N#CC1(O)CCCCC1`: the outcome was inactive. Take `OCC(CO)(CO)COCC(CO)(CO)CO`: the result was inactive. Same read-out and setting: then `COc1cc(O)cc(O)c1`, with “inactive”; and `CCc1cc(S(=O)(=O)O)c2cc(C(C)C)cccc1-2`, with “inactive”; and `Nc1cc(N)cc(C(=O)O)c1`, with “inactive”.

For the compound `C=CCOc1nc(OCC=C)nc(OCC=C)n1`, the call was inactive. On the same count and under the same terms, then `CC(C)c1ccc2oc3nc(N)c(C(=O)O)cc3c(=O)c2c1`, with “inactive”; and `CCOC(=O)Nc1ccc2c(c1)N(C(=O)CCN1CCOCC1)c1ccccc1S2`, with “inactive”.

In the case of `CC/C=C\CCCCO`, the call was inactive.

With `NCC[C@H](O)C(=O)N[C@@H]1C[C@H](N)[C@@H](O[C@H]2O[C@H](CN)[C@@H](O)[C@H](O)[C@H]2O)[C@H](O)[C@H]1O[C@H]1O[C@H](CO)[C@@H](O)[C@H](N)[C@H]1O`, the activity change, negative = cytotoxicity is 1.82% [at 0.349 µM]. As to `O=C(O)CCNC(=O)c1ccc(N=Nc2ccc(O)c(C(=O)O)c2)cc1`, the compound was classed as inactive.

With `c1ccc(SCCSc2ccccc2)cc1`, the result was inactive. Take `[O-][N+](=Nc1ccccc1)c1ccccc1`: the outcome was inactive.

As to `CC(C)COC(=O)C(C)C`, the outcome was inactive. Still for that read-out and setting: the entry for `NC(=O)CCCCC1CCSS1` (stereo not given) is “inactive”; for `CN(C)N=Nc1ccccc1` it is “inactive”. Same read-out and setting: then `Nc1nc(F)nc2c1ncn2[C@@H]1O[C@H](CO)[C@@H](O)[C@@H]1O`, with “inactive”; and `CC/C=C\C#N`, with “inactive”; and `C=CCOCC(O)CS(=O)(=O)O` (stereo not given), with “inactive”. Regarding `Cn1cnc2c(=O)[nH]c(N)nc21`, the call was inactive. Still for that read-out and setting: then `CCN(CC)C(=O)c1ccc(O)c(OC)c1`, with “inactive”; and `CCC(C)OC(=O)N1CCCCC1CCO` (stereo not given), with “inactive”. The same measure, in the same setting: then `CCCCCCOC(=O)CC(CC(=O)OCCCCCC)(OC(=O)CCC)C(=O)OCCCCCC`, with “inactive”; and `CC(C)(C)C(=O)/C=C/c1ccc(Cl)cc1`, with “inactive”. The same measure, in the same setting: then `CC(C)CCCC(C)CCCC(C)CCCCC(C)CCCC(C)CCCC(C)C` (stereo not given), with “inactive”. As to `C=C[Si](OC)(OC)OC`, the compound was classed as inactive. Take `CC(C)[C@H](N)C(=O)OCCOCn1cnc2c(=O)[nH]c(N)nc21`: the call was inactive.

On to `C[C@H](O)C(=O)Nc1c(I)c(C(=O)NC(CO)CO)c(I)c(C(=O)NC(CO)CO)c1I`, for which the result was inactive. Consider `CCCCCCCCCCCCI`, for which the result was inactive. Same read-out and setting: then `COc1cc(CCC(C)=O)ccc1O`, with “inactive”; and `CC(CCO)CCCC(C)(C)O` (stereo not given), with “inactive”. On the same count and under the same terms, the entry for `C=CC(=O)OCCCCCC` is “inactive”; for `OCCN1C[C@H](O)[C@@H](O)[C@H](O)[C@H]1CO` it is “inactive”; for `CCO[Si](CCCN=C=O)(OCC)OCC` it is “inactive”. The same measure, in the same setting: then `N#CCN(CC#N)CCN(CC#N)CC#N`, with “inactive”; and `Nc1cc(C(Cl)=C(Cl)Cl)c(S(N)(=O)=O)cc1S(N)(=O)=O`, with “inactive”; and `Cc1ccc(Nc2ccc(O)c3c2C(=O)c2ccccc2C3=O)cc1`, with “inactive”. In the case of `O=[N+]([O-])c1ccc(Oc2ccc([N+](=O)[O-])cc2)cc1`, the compound was called inactive.
